BAZ2B block = BAZ2B (human) inhibition | Potency, µM (series often up to 114 µM), without a hit: at the highest dose activity change, negative = inhibition, usual class: inhibitors | AlphaScreen BAZ2B-H3K14Ac peptide displacement | 360,000 tested, 4.4% active | Q9UIF8 | AID 504333; also: % is scaled to controls: 0 for no effect and ±100 for the full control effect; nearly all actives have a fitted effect of over 60% in size
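BAZ2B 50 nM plus b-H3(5-23)K14Ac 50 nM, PBS pH 7.4/0.01% Tween-20, 30 min RT; compound added (max 110 uM), 30 min RT; streptavidin donor/Ni-chelate acceptor beads 10 ug/mL final, 20 min dark; AlphaScreen read.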
JMJD2A Tudor inh = blocks the human JMJD2A Tudor domain. AlphaScreen JMJD2A-Tudor / H3K4me3 peptide binding. Potency, µM (doses to about 114 µM), for inactives: at the top dose activity change, negative = inhibition, usual class: inhibitors. 390,000 tested, 4.4% active. AID 504339; also: % is scaled to controls: 0 for no effect and ±100 for the full control effect; nearly all actives have a fitted effect of over 50% in size
HP1b chromo inh = HP1-beta chromodomain-methylated histone interaction inhibition. P83916. AlphaScreen HP1-beta / biotin-H3K9me3 peptide binding. Potency, µM (series often up to 114 µM), inactives show top-dose activity change, negative = inhibition, actives largely listed as inhibitors. 390,000 tested, 0.56% active. AID 540317; also: nearly all actives have a fitted effect of over 70% in size
Target sequence (P83916 whole entry, looked up): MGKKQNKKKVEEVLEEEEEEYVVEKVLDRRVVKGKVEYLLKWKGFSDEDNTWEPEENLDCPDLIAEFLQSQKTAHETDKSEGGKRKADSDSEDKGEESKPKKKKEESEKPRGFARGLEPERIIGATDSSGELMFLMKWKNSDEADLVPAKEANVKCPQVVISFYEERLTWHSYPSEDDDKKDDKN
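AlphaScreen: HP1-beta (50 nM) preformed 30 min with biotin-H3(1-18)K9me3 peptide (50 nM) in PBS pH 7.4, 0.01% Tween-20. Compound added for 30 min at RT, then streptavidin donor/nickel chelate acceptor beads (10 ug/mL) for 30 min.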
G9a block = blocks human histone lysine methyltransferase G9a | Q96KQ7 | G9a H3K9 monomethylation, AlphaScreen, 2 h | Potency, µM (highest dose often 102 µM), for inactives: at the top dose activity, negative = inhibition, hits mostly inhibitors | 350,000 tested, 8.8% active; also: % is scaled to controls: 0 for no effect and ±100 for the full control effect; nearly all actives have a fitted effect of over 75% in size
Target sequence (Q96KQ7 913-1193 limits assumed): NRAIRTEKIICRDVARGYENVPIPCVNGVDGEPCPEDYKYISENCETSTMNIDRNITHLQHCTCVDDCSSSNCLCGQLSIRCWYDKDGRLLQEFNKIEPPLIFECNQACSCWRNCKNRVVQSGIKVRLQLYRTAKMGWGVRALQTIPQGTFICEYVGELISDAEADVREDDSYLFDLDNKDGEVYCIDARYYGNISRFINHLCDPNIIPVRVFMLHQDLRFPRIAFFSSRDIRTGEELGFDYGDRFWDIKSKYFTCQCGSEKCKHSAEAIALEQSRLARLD
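Signal arises when biotinylated H3K9 peptide, once monomethylated, bridges streptavidin donor and antibody-captured acceptor beads. Enzyme at 20 nM was preincubated 15 min with test compounds; peptide 500 nM and SAM 20 uM then reacted for 2 h.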
L3MBTL1 block = inhibitors of human L3MBTL1 | Q9Y468 | AlphaScreen L3MBTL1–H3K9me1 peptide binding | Potency, µM (doses to about 57.1 µM), for inactives: top-dose activity, negative = inhibition, hits mostly inhibitors | 230,000 tested, 0.66% active; also: % is scaled to controls: 0 for no effect and ±100 for the full control effect; nearly all actives have a fitted effect of over 60% in size
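AlphaScreen assay: L3MBTL1 (50 nM final) was preincubated 30 min at room temperature with biotinylated H3(1-15)K9me1 peptide (75 nM final), then 30 min with library compounds; streptavidin donor and nickel chelate acceptor beads (10 ug/mL final) added, 30 min dark.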
Sfp PPTase inh = inhibitors of Bacillus subtilis Sfp phosphopantetheinyl transferase; Q9F4F7; Biochemical Sfp PPTase activity, qHTS; Potency, µM, without a hit: largest response in the series, negative = inhibition, most hits filed as inhibitors; 310,000 tested, 3.5% active; AID 1490;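 also: the enzyme is Sfp with the accession as filed and its product quenches rhodamine fluorescence; 0% = enzyme reaction without inhibitor and -100% = no enzyme wells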
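Reaction rates are the 30-min fluorescence difference (ex 525, em 598 nm) in wells containing 15 nM Sfp, 5 uM rhodamine-CoA and 12.5 uM BHQ-2-YbbR at pH 7.6 with 10 mM MgCl2.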
* marks the source's active call; other numbers are inactive results; [ ] = remark or other dose. Most compounds without a hit are left out; they make up all but 12% or so of the library. Calls follow the shape of the dose curve; as a rule, active = well fitted curve in the direction sought with a large enough effect; inconclusive = small, poorly fitted or top-dose-only effect, or another doubt; inactive = no such curve, though single readings can be large; an effect the other way counts as inactive or inconclusive. Potency is read from the fitted curve at half-maximal effect.

Screening COc1ccc(C2=CC(=O)C=CC2=O)cc1 returned BAZ2B block 10µM*, G9a block 1.3µM* and Sfp PPTase inh 3.2µM*.
Screening Cc1ccc(S(=O)(=O)N(C)C)cc1NC(=O)COC(=O)C1CCCC1 returned BAZ2B block -3%, JMJD2A Tudor inh 20µM*, HP1b chromo inh 20%, G9a block -18% and L3MBTL1 block 1%.
`CCCCN1CC(=O)N2[C@H](c3ccc(OC)cc3)[C@@H]3C(=O)N(CC)C(=O)[C@@H]3[C@]2(C)C1=O` gave BAZ2B block 20%, JMJD2A Tudor inh -20%, HP1b chromo inh 30%, L3MBTL1 block 37% and Sfp PPTase inh 11%.
CC(C)c1ccc(OC(=O)c2cccc(S(=O)(=O)N3CCN(C)CC3)c2)cc1 was read as BAZ2B block inconclusive, JMJD2A Tudor inh inconclusive, HP1b chromo inh -10%, G9a block 20µM* and Sfp PPTase inh -9%.
`COc1cccc(CN2CC(C(=O)NCCCn3cccn3)CCC2=O)c1` (stereo not given) gave BAZ2B block -16%, JMJD2A Tudor inh -25%, HP1b chromo inh -1%[57 µM], G9a block 2% and Sfp PPTase inh 10%.
Screening CCC(CO)Oc1cc(NC(=O)c2cccc(Cl)c2)c2ncn(C(C)C)c2c1 (stereo not given) returned BAZ2B block 79µM*, JMJD2A Tudor inh inconclusive, HP1b chromo inh 26%, G9a block 10%[0.501 µM] and L3MBTL1 block 4%.
CCOC(=O)[C@H]1[C@H]2COc3ccc(C)cc3[C@@H]2N2C(=O)c3cc(Cl)ccc3NC(=O)[C@@]12C was read as BAZ2B block -5%, JMJD2A Tudor inh -24%, HP1b chromo inh 37%, G9a block 23%[2.33 µM] and L3MBTL1 block 0%.
`COc1cc(/C=N/N2C(=O)CSC2=S)cc(Br)c1O` gave BAZ2B block 40µM*, JMJD2A Tudor inh 45µM*, HP1b chromo inh inconclusive, G9a block 45µM*, L3MBTL1 block 32µM* and Sfp PPTase inh -6%.
For CCCCc1c(CCC)c(=N)c2ccccc2n1C the results were BAZ2B block -4%[57.1 µM], JMJD2A Tudor inh 89µM*, HP1b chromo inh 35%, G9a block 11%[59 µM], L3MBTL1 block 9% and Sfp PPTase inh 2%.
CC[n+]1c(/C=C/c2ccc(N(C)C)cc2)ccc2ccccc21 was read as BAZ2B block 40µM*, JMJD2A Tudor inh inconclusive, HP1b chromo inh inconclusive, G9a block 14µM*, L3MBTL1 block inconclusive and Sfp PPTase inh -28%.
Cc1cccc(NC(=S)NNC(=O)c2ccccc2OC(F)F)c1 was read as BAZ2B block 12%, JMJD2A Tudor inh -23%, HP1b chromo inh 8%, G9a block inconclusive and Sfp PPTase inh -5%.
`C/C1=C\[C@@H](O)C(C(C)C)C(OC(=O)c2ccc(O)cc2)C/C(C)=C/CC1` (stereo not given in full) gave Sfp PPTase inh 8%.
`Cc1n[nH]c(=O)c2c(NC(=O)CSc3ccc(F)cc3)oc(C)c12` gave BAZ2B block 3%, JMJD2A Tudor inh -17%, HP1b chromo inh 12%, G9a block -50% and L3MBTL1 block -7%.
For Cc1nc2c(cnn2-c2ccccc2Cl)c(=O)n1-c1ccc(N2CCC(C)CC2)cc1 the results were BAZ2B block inconclusive, JMJD2A Tudor inh inconclusive, HP1b chromo inh -1%, G9a block 50µM* and Sfp PPTase inh 6%.
CSc1nc2nc3c(cc2c(=O)n1-c1ccccc1)COC(C)(C)C3 was read as BAZ2B block -16%, JMJD2A Tudor inh 1%, HP1b chromo inh 35%, G9a block 50µM*, L3MBTL1 block 0% and Sfp PPTase inh 4%.
For c1ccc2[nH]c(SCCN3CCOCC3)nc2c1 the results were BAZ2B block 6%, JMJD2A Tudor inh -13%, HP1b chromo inh 23%, G9a block 17%[59 µM], L3MBTL1 block 14% and Sfp PPTase inh 8%.
Screening Cc1cc(C)cc(OC(=O)c2cc(-c3ccc(Cl)cc3)on2)c1 returned BAZ2B block -10%, JMJD2A Tudor inh 8%, HP1b chromo inh 37% and G9a block -2%[59 µM].
For COc1ccc(-n2c(=O)cnc3cnc(OC)nc32)cc1 the results were G9a block 4%[0.501 µM] and Sfp PPTase inh 29%.
For Cc1cc(Cl)c(OCCCN(C)C)c(Br)c1 the results were BAZ2B block -37%, JMJD2A Tudor inh 8.9µM*, HP1b chromo inh inconclusive, G9a block 11µM*, L3MBTL1 block -13% and Sfp PPTase inh -7%.
For O=C1C2C3C=CC(C3)C2C(=O)N1c1ccncc1 (stereo not given) the results were BAZ2B block -17%, JMJD2A Tudor inh -1%, HP1b chromo inh -3%, G9a block 9%[12.7 µM], L3MBTL1 block -2% and Sfp PPTase inh 15%.
For CCCC[C@@H]1CCCO[C@@](C(=O)NCCN2CCOCC2)(C(F)(F)F)C1 the results were JMJD2A Tudor inh -25%, HP1b chromo inh 10% and Sfp PPTase inh 14%.
Screening Cc1c(Cl)cccc1NC(=O)C(=O)NCCc1csc(-c2ccc(C(F)(F)F)cc2)n1 returned BAZ2B block 5%, JMJD2A Tudor inh 3%, HP1b chromo inh 25%[57 µM] and G9a block 8%[59 µM].
Screening S=c1[nH]nc(COc2ccccc2)n1/N=C/c1ccc(Br)cc1 returned BAZ2B block -6%, JMJD2A Tudor inh -21%, HP1b chromo inh 5%, G9a block 20µM* and Sfp PPTase inh 63µM*.
Screening Cc1c(CCC(=O)O)c(=O)n2c([nH]c3ccccc32)c1C#N returned BAZ2B block -32%, JMJD2A Tudor inh -22%, HP1b chromo inh 29%, G9a block 2.2µM* and Sfp PPTase inh 15%.
Screening CCOc1cc(/C=N/Nc2ncnc(Cl)c2N)ccc1O returned BAZ2B block -27%, JMJD2A Tudor inh -27%, HP1b chromo inh -10%, G9a block inconclusive, L3MBTL1 block 0% and Sfp PPTase inh -76%.
